# PubChem BioAssay (NCATS)
# Inconclusive results are not listed. Unmarked numbers belong to inactive results. Active and inactive are the calls of the source. The call rests on the fitted dose curve; in most records, active means well fitted cell-killing curve with a large enough effect; inconclusive means small, poorly fitted or top-dose-only effect, or effect the other way; inactive means no such curve, though single readings can be large or run the other way.
# Tests used:
# [1] = Quantitative High-Throughput drug screen in 47 multiple myeloma cell lines against the NCATS MIPE library collection: MM1S_ATCC cell viability assay (AID 1918980); further: nearly all actives have a fitted effect of over 45% in size
# Summary of the method: (§1)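 Viability after 48 h drug exposure was measured as ATP-dependent luminescence. Cells, 500 per well, sat at 37 °C under 5% CO2; DMSO wells set 100%, media-only wells 0%.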
# [2] = Quantitative High-Throughput drug screen in 47 multiple myeloma cell lines against the NCATS MIPE library collection: LP1_DSMZ cell viability assay (AID 1918982); further: nearly all actives have a fitted effect of over 35% in size
# Summary of the method: as §1
# [3] = Quantitative High-Throughput drug screen in 47 multiple myeloma cell lines against the NCATS MIPE library collection: KMS34_JCRB cell viability assay (AID 1918985); further: nearly all actives have a fitted effect of over 40% in size
# Summary of the method: as §1
# [4] = Quantitative High-Throughput drug screen in 47 multiple myeloma cell lines against the NCATS MIPE library collection: XG1_PLB cell viability assay (AID 1919866); further: nearly all actives have a fitted effect of over 35% in size
# Summary of the method: as §1
# [5] = Quantitative High-Throughput drug screen in 47 multiple myeloma cell lines against the NCATS MIPE library collection: UTMC2_PLB cell viability assay (AID 1919868); conditions: CellTiter-Glo ATP luminescence, 48 h; viability (% of DMSO control): at 45.8 µM (top of the series); further: nearly all actives have a fitted effect of over 55% in size
# Summary of the method: as §1
# [6] = Quantitative High-Throughput drug screen in 47 multiple myeloma cell lines against the NCATS MIPE library collection: PCM6_Riken cell viability assay (AID 1919870); further: nearly all actives have a fitted effect of over 30% in size
# Summary of the method: as §1
# [7] = Quantitative High-Throughput drug screen in 47 multiple myeloma cell lines against the NCATS MIPE library collection: OPM2_DSMZ cell viability assay (AID 1919872); further: nearly all actives have a fitted effect of over 30% in size
# Summary of the method: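 Myeloma cell lines, 500 cells per well, exposed to MIPE 4.0 library compounds for 48 h at 37C, 5% CO2. Viability from ATP by CellTiter-Glo luminescence; normalised to DMSO (100%) and media-only (0%) wells.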
# [8] = Quantitative High-Throughput drug screen in 47 multiple myeloma cell lines against the NCATS MIPE library collection: MM1R_ATCC cell viability assay (AID 1918981); further: nearly all actives have a fitted effect of over 35% in size
# Summary of the method: as §1
# [9] = Quantitative High-Throughput drug screen in 47 multiple myeloma cell lines against the NCATS MIPE library collection: KMS28PE_JCRB cell viability assay (AID 1918983); further: nearly all actives have a fitted effect of over 35% in size
# Summary of the method: as §1
# [10] = Quantitative High-Throughput drug screen in 47 multiple myeloma cell lines against the NCATS MIPE library collection: L363_DSMZ cell viability assay (AID 1918984); further: nearly all actives have a fitted effect of over 40% in size
# Summary of the method: as §1
# [11] = Quantitative High-Throughput drug screen in 47 multiple myeloma cell lines against the NCATS MIPE library collection: OCIMY7_PLB cell viability assay (AID 1918987); conditions: OCI-MY7 myeloma viability, CellTiter-Glo ATP, 48 h; viability (% of DMSO): at 45.8 µM (top of the series); further: nearly all actives have a fitted effect of over 65% in size
# Summary of the method: as §1
# [12] = Quantitative High-Throughput drug screen in 47 multiple myeloma cell lines against the NCATS MIPE library collection: OCIMY5_PLB cell viability assay (AID 1918988); further: nearly all actives have a fitted effect of over 65% in size
# Summary of the method: as §1
# [13] = Quantitative High-Throughput drug screen in 47 multiple myeloma cell lines against the NCATS MIPE library collection: OPM1_PLB cell viability assay (AID 1918989); further: nearly all actives have a fitted effect of over 40% in size
# Summary of the method: as §1
# [14] = Quantitative High-Throughput drug screen in 47 multiple myeloma cell lines against the NCATS MIPE library collection: U266_ATCC cell viability assay (AID 1919864); further: nearly all actives have a fitted effect of over 35% in size
# Summary of the method: as §1
# [15] = Quantitative High-Throughput drug screen in 47 multiple myeloma cell lines against the NCATS MIPE library collection: XG6_PLB cell viability assay (AID 1919865); further: nearly all actives have a fitted effect of over 40% in size
# Summary of the method: as §1
# [16] = Quantitative High-Throughput drug screen in 47 multiple myeloma cell lines against the NCATS MIPE library collection: PE2_PLB cell viability assay (AID 1919869); further: nearly all actives have a fitted effect of over 35% in size
# Summary of the method: as §1
# [17] = Quantitative High-Throughput drug screen in 47 multiple myeloma cell lines against the NCATS MIPE library collection: RPMI8226_ATCC cell viability assay (AID 1919871); further: nearly all actives have a fitted effect of over 30% in size
# Summary of the method: as §1
# [18] = Quantitative High-Throughput drug screen in 47 multiple myeloma cell lines against the NCATS MIPE library collection: VP6_DJ cell viability assay (AID 1919867); further: nearly all actives have a fitted effect of over 40% in size
# Summary of the method: as §1
# [19] = Quantitative High-Throughput drug screen in 47 multiple myeloma cell lines against the NCATS MIPE library collection: SKMM1_PLB cell viability assay (AID 1919863); conditions: SKMM1 myeloma viability, CellTiter-Glo ATP, 48 h; viability: active compounds read low; further: nearly all actives have a fitted effect of over 35% in size
# Summary of the method: as §1
# Potency means the concentration at half of the fitted maximal effect.
Structure (SMILES),Potency [1],Potency [2],Potency [3],Potency [4],Potency [5],Potency [6],Potency [7],Potency [8],Potency [9],Potency [10],Potency [11],Potency [12],Potency [13],Potency [14],Potency [15],Potency [16],Potency [17],Potency [18],Potency [19],viability [19] [%]
CN(C)CC[C@H](c1ccc(Cl)cc1)c1ccccn1,16.6 µM (active),inactive,inactive,6.62 µM (active),inactive,inactive,inactive,–,–,–,–,–,–,–,–,–,–,–,–,–
COc1cc(O)c2c(c1)C1OC1C[C@H](O)[C@H](O)C(=O)C=CC[C@H](C)OC2=O (stereo not given in full),–,5.26 µM (active),2.35 µM (active),2.64 µM (active),10.5 µM (active),2.35 µM (active),2.64 µM (active),2.64 µM (active),5.9 µM (active),2.35 µM (active),0.372 µM (active),3.72 µM (active),5.26 µM (active),4.69 µM (active),4.69 µM (active),2.35 µM (active),3.72 µM (active),–,–,–
CC(C)c1cnn2c(NCc3ccccc3)cc(NCCCCCCN)nc12,3.32 µM (active),18.7 µM (active),18.7 µM (active),0.935 µM (active),–,13.2 µM (active),–,–,14.8 µM (active),14.8 µM (active),11.8 µM (active),6.62 µM (active),18.7 µM (active),2.64 µM (active),0.332 µM (active),26.4 µM (active),–,11.8 µM (active),–,–
Cc1cc(Nc2ncc3c(n2)N(C)C(=O)N(c2cc(NC(=O)c4cccc(C(F)(F)F)c4)ccc2C)C3)n(C)n1,0.935 µM (active),–,–,2.35 µM (active),0.418 µM (active),1.87 µM (active),0.743 µM (active),–,1.32 µM (active),1.32 µM (active),0.526 µM (active),0.935 µM (active),0.235 µM (active),–,0.935 µM (active),0.743 µM (active),–,0.935 µM (active),–,–
COc1cccc2c1C(=O)c1c(O)c3c(c(O)c1C2=O)C[C@@](O)(C(=O)CO)C[C@H]3O[C@H]1C[C@H](N)[C@H](O)[C@H](C)O1,0.0209 µM (active),0.0743 µM (active),0.235 µM (active),0.296 µM (active),0.118 µM (active),0.105 µM (active),–,–,0.166 µM (active),0.743 µM (active),0.166 µM (active),0.166 µM (active),0.526 µM (active),0.372 µM (active),0.132 µM (active),0.118 µM (active),0.235 µM (active),0.264 µM (active),0.209 µM (active),–
Cc1cncc2cccc(S(=O)(=O)N3CCCN(C(=O)CN)C[C@@H]3C)c12,–,inactive,–,20.9 µM (active),5.9 µM (active),20.9 µM (active),inactive,inactive,18.7 µM (active),inactive,11.8 µM (active),1.48 µM (active),inactive,–,14.8 µM (active),–,inactive,inactive,–,–
Cc1ccc(O)c(C(CCN(C(C)C)C(C)C)c2ccccc2)c1 (stereo not given),inactive,–,–,inactive,–,inactive,–,–,inactive,inactive,inactive,inactive,inactive,inactive,inactive,–,inactive,inactive,–,–
O=c1[nH]c(=O)n([C@H]2C[C@@H](O)[C@@H](CO)O2)cc1F,11.8 µM (active),10.5 µM (active),–,9.35 µM (active),10.5 µM (active),14.8 µM (active),–,–,20.9 µM (active),–,0.59 µM (active),26.4 µM (active),0.0296 µM (active),23.5 µM (active),–,14.8 µM (active),–,–,–,–
COc1ccc(S(=O)(=O)Nc2cccnc2Nc2ccc(O)cc2)cc1,0.209 µM (active),0.148 µM (active),0.0469 µM (active),0.0166 µM (active),–,0.235 µM (active),0.118 µM (active),–,0.105 µM (active),inactive,0.0372 µM (active),0.0372 µM (active),0.235 µM (active),1.05 µM (active),–,–,–,0.187 µM (active),0.0372 µM (active),–
NS(=O)(=O)OC[C@@H]1C[C@@H](n2ccc3c(N[C@H]4CCc5ccccc54)ncnc32)C[C@H]1O,2.64 µM (active),0.662 µM (active),–,0.332 µM (active),–,6.62 µM (active),inactive,–,0.935 µM (active),–,0.743 µM (active),16.6 µM (active),16.6 µM (active),8.33 µM (active),–,–,–,1.48 µM (active),1.05 µM (active),–
N#Cc1ccc(COC[C@H]2O[C@@H](n3c(NCc4ccc(Cl)c(Cl)c4)nc4c(N)ncnc43)[C@@H](O)[C@@H]2O)cc1,18.7 µM (active),–,16.6 µM (active),2.64 µM (active),1.32 µM (active),5.26 µM (active),–,–,–,–,–,3.72 µM (active),–,20.9 µM (active),16.6 µM (active),–,–,–,2.96 µM (active),–
C=C[C@@H]1CN2CCC1C[C@H]2[C@H](O)c1ccnc2ccc(OC)cc12 (stereo not given in full),–,inactive,–,–,–,–,inactive,inactive,inactive,inactive,–,18.7 µM (active),inactive,–,–,–,inactive,–,–,93.1
CC(=O)O[C@H]1C[C@@H]2CC[C@H]3[C@H]4C[C@H]([N+]5(C)CCCCC5)[C@@H](OC(C)=O)[C@@]4(C)CC[C@@H]3[C@@]2(C)C[C@H]1N1CCCCC1,–,inactive,–,–,inactive,inactive,–,inactive,0.332 µM (active),inactive,inactive,–,inactive,inactive,inactive,inactive,–,inactive,–,–
